Screens deposited in PubChem by Columbia University Molecular Screening Center.
Rows were chosen to be rich in hits. Some 1% of all compounds tested hit in one or more screens of this group.
cytoskel mod = modifiers of cytoskeleton assembly | 91,000 tested, 0.18% active | HUVEC TNFa F-actin phalloidin imaging, high content | inhibition, % at 2 µM | AID 836;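 active = inhibition above the batch mean plus 3 SD and confirmed as a hit by visual image inspection, cut at about 30% in these data, passing the limit was not always enough; inconclusive = above the inhibition threshold but rejected on visual inspection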
VCAM1 TNFa inh = reduces TNF alpha induced VCAM1 expression in HUVEC; HUVEC TNFa-induced VCAM-1 immunofluorescence, high-content imaging; inhibition, % at 2 µM; 95,000 tested, 0.48% active; AID 802;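 active = inhibition above the batch mean plus 3 SD, with images confirmed as a hit by eye, cut at about 37% in these data; inconclusive = inhibition above that limit but hit not confirmed in images; inactive = inhibition not above that limit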
E-sel TNF inh = TNF alpha driven E-selectin expression inhibition; AID 1246; 120,000 tested, 0.71% active; inhibition, % at 2 µM; HUVEC TNFa-induced E-selectin immunofluorescence, high content;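 active = inhibition above the batch mean plus 3 SD, and confirmed as a hit on visual image review, cut at about 43% in these data; inconclusive = passes the inhibition cutoff but fails visual image review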
TNFa cytotox = toxic to HUVEC cells under TNF alpha stimulation | HUVEC TNFalpha-stimulated, Hoechst cell count, imaging | 93,000 tested, 0.17% active | cell count reduction, % at 2 µM;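 active = cell count reduction exceeding the screen mean by over 5 SD, scaled to untreated wells per plate, cut at about 78% in these data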;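 note: cells counted after 24 h of TNF alpha exposure following the 1 h pretreatment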
A number is an active result; n = inactive; u = inconclusive; x = no result shown.

SMILES | cytoskel mod | VCAM1 TNFa inh | E-sel TNF inh | TNFa cytotox
COc1ccccc1C(=O)Nc1ccc2c(c1)nc(CN1CCN(C(C)=O)CC1)n2C | n | 90 | n | n
O=C(CN1C(=O)c2ccccc2C1=O)N1CCN(c2nnc(-c3ccccc3)c3ccccc23)CC1 | n | n | n | n
COC(=O)C(NC(=O)c1ccccc1)c1ccccc1 (stereo not given) | n | n | 60 | n
Cc1ccc(C2(C)NC(=O)N(CCOc3ccccc3)C2=O)cc1 (stereo not given) | n | n | 82 | n
Cc1ccn2cc(CCNS(=O)(=O)c3ccc(F)c(C(F)(F)F)c3)nc2c1 | n | n | 89 | n
O=C(Oc1nsnc1N1CCOCC1)N1CCCCC1 | n | n | n | n
COc1ccc(CCn2c(-c3cc([N+](=O)[O-])cc([N+](=O)[O-])c3)nc3nc4ccccc4nc32)cc1OC | x | x | n | x
CCCCN(CCCC)C(=O)c1nsnc1-c1ccccc1O | n | n | n | n
O=C(Cc1ccc(-c2ccccc2)cc1)NCCN1CCOCC1 | x | x | 95 | x
COc1ccc(-n2nc([N+](=O)[O-])c(=NCc3ccco3)n2O)cc1 | x | x | n | x
CC1(C)Cc2c(sc(NC(=O)C(C)(C)C)c2C#N)C(C)(C)N1 | 76 | n | n | 89
Cc1ccc(-c2nnc(N3CCN(C(=O)CN4C(=O)c5ccccc5C4=O)CC3)c3ccccc23)cc1 | n | n | 100.0 | n
CCOC(=O)c1cnc(-n2nc(C)cc2C)nc1NCCO | n | n | n | n
COc1ccc(CC(=O)Nc2ccc(-c3noc(-c4cccc(OC)c4)n3)cc2)cc1 | n | 39 | n | n
Cc1cc(NC(=O)CSCc2nc(-c3cccc(F)c3)oc2C)no1 | n | n | x | n
O=C(CSc1nc2ccc(Cl)cc2[nH]1)N1CCN(C(=O)c2ccco2)CC1 | x | x | n | x
COc1ccc(Cn2nnnc2C(c2cccs2)N2CCCCCC2)cc1 (stereo not given) | n | n | n | n
CCOC(=O)C1CCCN(S(=O)(=O)c2cn(C)c(=O)n(C)c2=O)C1 (stereo not given) | n | n | x | 79
CCOc1ccccc1NC(=O)/C(C#N)=C/c1c(C)nn(-c2ccc(F)cc2)c1Cl | x | x | n | x
N#CCOC(=O)/C=C/c1ccc2c(c1)OCO2 | x | x | n | x
CCOC(=O)N1CCC(NC(=O)CN2C(=O)CSc3nc(C)cc(C)c32)CC1 | n | n | 83 | n
COc1cccc(CNc2ccc(F)c(Cl)c2)c1 | n | n | 100 | n
O=C(NCCN1CCOCC1)c1ccc(-c2ccccc2)cc1 | n | n | n | n
COc1ccc(-c2nnc(SCC(=O)N3CCOCC3)o2)cc1OC | x | x | 96 | x
COc1ccc(-c2csc(NC(=O)/C(N=Nc3ccccc3)=C(\C)O)n2)cc1 | x | x | n | x
SMILES | cytoskel mod | VCAM1 TNFa inh | E-sel TNF inh | TNFa cytotox
CCCCSc1nc(C)cc(SCC(=O)N/N=C/c2cccc(OC)c2O)n1 | n | 44.1 | n | n
Cc1cccc(C)c1NC(=O)CSc1nnc(-c2cccnc2)o1 | x | x | n | x
Cc1cc(OC(=O)c2ccc(S(=O)(=O)N3CCOCC3)cc2)c([N+](=O)[O-])c(=O)[nH]1 | x | x | n | x
CCNc1nc(C)nc2c1oc1ccccc12 | n | n | x | 92
O=C(Cn1ncc(Cl)c(Cl)c1=O)c1ccc(Cl)cc1 | n | n | n | n
CCn1c(SCC(=O)N2CCN(c3cccc(Cl)c3)CC2)nc2ccccc2c1=O | n | 96.1 | n | n
COc1ccc(S(=O)(=O)NC(CC(=O)NCc2ccco2)C(C)C)cc1 (stereo not given) | u | u | x | 100
O=C(NCCC1=CCCCC1)Nc1ccc2nsnc2c1 | x | x | n | x
CCOC(=O)C1CCCN(c2ncnc3c2cnn3-c2ccc(Cl)cc2)C1 (stereo not given) | x | n | 63 | n
Cn1ccnc1SCC(=O)Nc1ccc2c(c1)OC(F)(F)O2 | x | x | n | x
Cc1ccccc1-n1ccnc1SCC(=O)O | n | n | 65 | n
O=C(NCC1CC1)C1CCCN(S(=O)(=O)c2ccc(-n3cnnn3)cc2)C1 (stereo not given) | n | n | 62 | n
O=C(CCl)N1N=C(c2ccco2)CC1c1cccs1 (stereo not given) | x | x | 70 | x
COc1ccc(C)cc1-n1nnnc1SCC(=O)Nc1cccnc1Cl | x | x | 78 | x
Cc1nnc(SCC(=O)Nc2ccc3c(c2)OCCO3)n1N | n | n | n | n
COc1ccc(-c2nnc(SCC(=O)N3CCN(c4ccccc4)CC3)o2)cc1OC | x | x | n | x
CCN(CC)CCOCCOc1cc(C)c(Cl)c(C)c1 | n | n | n | n
CN1C(=O)C2(NCCc3c2[nH]c2ccccc32)c2ccccc21 (stereo not given) | n | 53 | n | x
CC(C)c1cccc(C(C)C)c1NC(=O)Cn1c(=O)cnc2ccccc21 | x | x | n | x
O=C(CSc1ncnc2ccccc12)NCC(=O)c1ccccc1 | x | x | n | x
CC(C)N(C(=O)C(=O)c1cccn1-c1ccccc1C#N)C(C)C | n | n | n | n
Cc1ccccc1CS(=O)(=O)c1nnc([C@H](Cc2ccccc2)NC(=O)OC(C)(C)C)o1 | n | 75 | n | n
FC(F)(F)c1cnc2c(-c3ccccc3)n[nH]c2c1 | x | x | 67.8 | x
Nc1ccccc1NC(=O)c1ccccc1N | n | 81 | x | 93
CS(=O)(=O)c1ccc(SCC(=O)NC2CCS(=O)(=O)C2)c([N+](=O)[O-])c1 (stereo not given) | x | x | n | x
SMILES | cytoskel mod | VCAM1 TNFa inh | E-sel TNF inh | TNFa cytotox
CCOC(=O)N1CCN(C(=O)C(C)(C)Oc2ccc(Cl)cc2)CC1 | n | n | x | n
CSc1ccc(S(=O)(=O)Nc2ccc3c4c(cccc24)CC3)cc1 | n | 44 | n | n
COc1ccc(C)cc1-n1nnnc1SCC(=O)Nc1cc(C)on1 | x | x | n | x
Cc1c(Cl)c(C(=O)NNC(=S)NCc2ccco2)nn1C | n | n | n | n
CC(C)CNC(=S)NC(=O)c1ccc(Cl)cc1Cl | x | x | n | x
COc1cc2c(cc1NC(=O)CN(C)Cc1ccc(OC)c(OC)c1)oc1ccccc12 | x | x | n | x
CC(C)=CCN1CCN(Cc2cccn2-c2ncccn2)CC1CCO (stereo not given) | x | x | n | x
Cc1nn(-c2cc(C)c3ccccc3n2)c2c1C1C(C2)C1(C)C (stereo not given) | n | 60 | n | n
CC(=O)c1cccc(CN2CCCC(CCC(=O)NCc3ccc(F)c(F)c3)C2)c1 (stereo not given) | x | x | n | x
Cc1c(NC(=O)c2ccccc2N)cccc1C(=O)O | n | n | n | n
COC(=O)c1cc(COC(=O)c2ccc(OC)c(S(=O)(=O)N3CCCC3)c2)oc1C | n | n | x | 96
CCCc1nnc(SCC(=O)O)n1/N=C/c1ccc2c(c1)OCO2 | x | 48 | n | n
CCOc1ccc(OCC)c(NC(=O)CN2CCN(c3cccc(C)c3)CC2)c1 | x | x | 95 | x
O=c1c2ccccc2nc(SCc2nc3ccccc3s2)n1CCCO | x | x | n | x
Cn1cc(Cl)c(C(=O)NNC(=S)NCc2ccco2)n1 | x | x | 73 | x
CCc1ccc(NS(=O)(=O)c2cc(OC)ccc2OC)cc1 | n | n | x | 80.8
COc1ccc(NC(=O)C(=O)NCCN2CCN(C(=O)c3cccs3)CC2)cc1 | n | n | n | n
COc1ccc(C2C(C(=O)Nc3cccnc3)=C(C)Nc3nc(-c4cccs4)nn32)cc1 (stereo not given) | n | n | 100 | n
Cc1ccc(OCC(=O)NNC(=O)C(=O)N2CCCC2)c(C)c1 | x | x | n | x
Cc1ccc(NC(=O)Nc2ccc(F)cc2)cc1Cl | x | x | n | x
COc1cccc(N=Cc2c[nH][nH]c2=O)c1 | n | n | n | n
O=C(O)C1CCCCC1C(=O)Nc1cc(C(F)(F)F)ccc1Cl (stereo not given) | x | x | n | x
CCCOC(=O)C1C2C=C[C@]3(CN(CCc4ccccc4)C(=O)[C@H]13)O2 (stereo not given in full) | n | 93 | x | 82
O=C(NN=C1CCN(Cc2ccccc2)CC1)c1ccccc1 | x | x | 68 | x
